We go through 27 molecules from PubChem BioAssay (NCATS).

The target in test [1] is Cytochrome P450 3A7 (Homo sapiens) (UniProt P24462). The experiment in a line: Cytochrome P450 family 3 subfamily A member 7 (CYP3A7) small molecule antagonists: luciferase biochemical qHTS assay (AID 1963596). Further: on the % scale 0 is the no-effect control and ±100 the full control effect; nearly all actives have a fitted effect of over 40% in size. The method in brief:
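Compounds were screened in qHTS format for interference with CYP3A7 turnover of a proluciferin substrate. Reactions ran 1 h at room temperature after NADPH regeneration solution was added, then luciferin product was detected by luminescence.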
A general note: qHTS replaces the single test concentration by a dilution series.

Test [2] can be described thus: Viability qHTS for spleen associated tyrosine kinase inhibitor (SYKi) naive MV4-11 cells (AID 1963823). Further: nearly all actives have a fitted effect of over 40% in size. Further: potency means the concentration at half of the fitted maximal effect. The method in brief: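 Viability of MV4-11 AML cells lacking prior SYK inhibitor exposure is scored by CellTiter-Glo luminescence following 72 hr compound incubation at 37 C, 5% CO2, seeded at 500 cells per well.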
A short description of test [3]: Viability qHTS for spleen associated tyrosine kinase inhibitor (SYKi) drug resistant MV4-11 cells (AID 1963824). Further: nearly all actives have a fitted effect of over 35% in size. Further: potency means the concentration at half of the fitted maximal effect. The procedure, abridged:
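CellTiter-Glo luminescence, read 10 min after reagent addition, reports viability after a 72 hr compound exposure. Cells are an MV4-11 line made resistant to SYK inhibition, seeded at 500 per well onto compound-containing plates.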

Test [4] in a line: Cellular viability qHTS for adrenocortical cancer (ACC) cell line SW-13 (AID 1963989). Further: nearly all actives have a fitted effect of over 65% in size. Further: potency means the concentration at half of the fitted maximal effect.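 On activity (max response): cells grown in serum-free medium with ITS supplement; on the % scale 0 is the no-effect control and ±100 the full control effect.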 The note with it: SW-13 ACC cells viability, CellTiter-Glo, 48 h; activity (max response): stronger effect = lower value. The method in brief:
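48 h treatment, SW-13 in ITS/DMEM serum-free; doses up to 46 uM; readout CellTiter-Glo luminescence; curve fit four-parameter logistic.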

Test [5] in a line: Cellular viability qHTS for adrenocortical cancer (ACC) cell line NCI-H295R (AID 1963990). Further: nearly all actives have a fitted effect of over 60% in size. Further: potency means the concentration at half of the fitted maximal effect.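 On activity change, negative = viability loss: 0% = DMSO only wells and -100% = full killing with cytotoxic reference compound.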 The procedure, abridged:
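Compound titrations (up to 46 uM final) are applied to NCI-H295R cultures for 48 h at 37C. Viable cell number is estimated by CellTiter-Glo signal, normalised to DMSO and doxorubicin controls.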

Molecules are shown by their SMILES. “And” between values parts separate entries of the source, which are not always exact repeats. Equal values may be shown once. Results filed as inconclusive are left out. Some structures have more than one record in an assay (separate samples or runs), and their calls can disagree. The source made the active and inactive calls. The call rests on the fitted dose curve; in most records, active means well fitted curve in the direction sought with a large enough effect; inconclusive means small, poorly fitted or top-dose-only effect, or another doubt; inactive means no such curve, though single readings can be large; an effect the other way counts as inactive or inconclusive.

Chain of Cytochrome P450 3A7 (Homo sapiens) (P24462 whole entry, looked up): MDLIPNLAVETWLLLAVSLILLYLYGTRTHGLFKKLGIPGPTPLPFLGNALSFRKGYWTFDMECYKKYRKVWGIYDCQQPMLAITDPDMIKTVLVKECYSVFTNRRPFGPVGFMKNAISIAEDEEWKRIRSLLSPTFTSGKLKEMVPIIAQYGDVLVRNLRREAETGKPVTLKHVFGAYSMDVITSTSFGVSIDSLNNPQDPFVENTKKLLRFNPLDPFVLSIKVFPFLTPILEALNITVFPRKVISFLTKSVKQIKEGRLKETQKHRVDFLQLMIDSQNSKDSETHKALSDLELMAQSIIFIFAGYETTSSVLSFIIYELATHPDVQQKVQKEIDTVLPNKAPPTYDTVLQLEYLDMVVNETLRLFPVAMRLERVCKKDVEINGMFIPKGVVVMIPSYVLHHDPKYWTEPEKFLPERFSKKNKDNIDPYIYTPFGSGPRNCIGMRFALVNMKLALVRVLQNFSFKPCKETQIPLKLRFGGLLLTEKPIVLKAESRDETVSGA

Consider `Cc1ncc(CO)c(C=O)c1O`, for which the Potency result in test [1], in test [2], in test [3] and in test [5] was “inactive” throughout. Moreover, the activity (max response) in test [4] was -2.89% (inactive).

With `CC(C(=O)O)c1cccc(Oc2ccccc2)c1` (stereo not given), the Potency entry in test [1], in test [2], in test [3] and in test [5] was “inactive” each time. Moreover, the activity (max response) in test [4] is 9.95% (inactive).

Take `COC(=O)c1ccccc1C(=O)c1ccc(OCCN2CCCCC2)cc1`: the Potency result in test [1], in test [2], in test [3] and in test [5] was “inactive” throughout. For the same molecule, the activity (max response) in test [4] is -0.425% (inactive).

Take `CC1(C)S[C@@H]2[C@H](NC(=O)[C@H](N)c3ccccc3)C(=O)N2[C@H]1C(=O)O`: the Potency entry in test [1], in test [2], in test [3] and in test [5] was “inactive” throughout. Besides, in test [4], the activity (max response) was 9.26% (inactive).

On to `CCN(CC)CC(=O)Nc1c(C)cccc1C(=O)OC`, for which the Potency result in test [1], in test [2], in test [3] and in test [5] was “inactive” throughout. Further, the activity (max response) in test [4] was -5.08% (inactive).

For the molecule `COC(=O)c1cc(Cl)ccc1OC`, the Potency result in test [1], in test [2], in test [3] and in test [5] was “inactive” throughout. Also, the activity (max response) in test [4] was -2.06% (inactive).

Turning to `O=[N+]([O-])c1cncn1CCN1CCOCC1`, the Potency entry in test [1], in test [2], in test [3] and in test [5] was “inactive” throughout. For the same molecule, the activity (max response) in test [4] was 13.4% (inactive) and -13.9% (inactive).

With `NS(=O)(=O)c1cc(C2(O)NC(=O)c3ccccc32)ccc1Cl` (stereo not given), the Potency entry in test [1], in test [2], in test [3] and in test [5] was “inactive” each time. For the same molecule, the activity (max response) in test [4] was 17.7% (inactive).

Turning to `CN1[C@@H]2CC[C@H]1CC(OC(=O)c1c[nH]c3ccccc13)C2` (stereo not given in full), the Potency entry in test [1], in test [2], in test [3] and in test [5] was “inactive” throughout. In addition, the activity (max response) in test [4] was -7.55% (inactive).

In the case of `COc1ccc2c(c1)c1c3n2CCN(C)C3=NCC1`, the Potency result in test [1], in test [2], in test [3] and in test [5] was “inactive” each time. Further, in test [4], the activity (max response) was 0.0191% (inactive).

Turning to `Nc1nnnn1-c1ccccc1`, the Potency result in test [1], in test [2], in test [3] and in test [5] was “inactive” each time. Further, the activity (max response) in test [4] was 1.62% (inactive).

On to `NCC1CCC(C(=O)Oc2ccc(CCC(=O)O)cc2)CC1` (stereo not given), for which the Potency result in test [1], in test [2], in test [3] and in test [5] was “inactive” in each case. Also, the activity (max response) in test [4] was 3.63% (inactive).

Turning to `CN1[C@@H]2CC[C@H]1CC(OC(=O)C(O)c1ccccc1)C2` (stereo not given in full), the Potency result in test [1], in test [2], in test [3] and in test [5] was “inactive” in each case. In addition, the activity (max response) in test [4] is 7.83% (inactive).

As for `NCCCNCCSP(=O)(O)O`, the activity change, negative = inhibition in test [1] was 11.1% [at 11.5 µM] (inactive). For the same molecule, the viability (% of control) in test [2] was 79.8% [at 9.25 µM] (inactive). The viability, % of control in test [3] was 105% [at 9.25 µM] (inactive). For the same molecule, in test [4], the activity (max response) is 1.65% (inactive). For the same molecule, in test [5], the activity change, negative = viability loss was 0.548% [at 9.17 µM] (inactive).

Regarding `OCc1ccccn1`, the Potency entry in test [1], in test [2], in test [3] and in test [5] was “inactive” in each case. In addition, the activity (max response) in test [4] was -4.99% (inactive).

Regarding `Nc1nc(-c2ccccc2)c(Br)c(=O)[nH]1`, the Potency entry in test [1], in test [2], in test [3] and in test [5] was “inactive” in each case. For the same molecule, the activity (max response) in test [4] was 0.407% (inactive).

Regarding `CC(=O)Nc1ccc(CC(=O)O)cc1`, the Potency entry in test [1], in test [2], in test [3] and in test [5] was “inactive” throughout. The activity (max response) in test [4] is 4.33% (inactive).

Consider `OCC(CO)N[C@H]1C[C@](O)(CO)[C@@H](O)[C@H](O)[C@H]1O`, for which the Potency result in test [1], in test [2], in test [3] and in test [5] was “inactive” in each case. Further, in test [4], the activity (max response) is 4.01% (inactive).

Consider `CNc1c2c(nn1C)CCCC2`, for which the Potency result in test [1], in test [2], in test [3] and in test [5] was “inactive” in each case. Also, the activity (max response) in test [4] was -0.416% (inactive).

With `CCOC(=O)c1ccc(OCCN2C[C@H](O)[C@@H](O)[C@H](O)[C@H]2CO)cc1`, the Potency result in test [1], in test [2], in test [3] and in test [5] was “inactive” each time. For the same molecule, the activity (max response) in test [4] is -1.86% (inactive).

`CCOc1cc(C(=O)N2CCC(N3CCN(C)CC3)CC2)ccc1Nc1ncc2c(n1)N(C1CCCC1)c1ccccc1C(=O)N2C`: the Potency result in test [1] is “inactive”. The Potency in test [2] is 651 nM (active) and 1.05 µM (active); in test [3] it was 651 nM (active) and 934 nM (active); in test [4] it was 28.2 µM (active); in test [5], 17.8 µM (active).

As for `C[n+]1ccccc1/C=N/O`, the Potency entry in test [1], in test [2], in test [3] and in test [5] was “inactive” each time. The activity (max response) in test [4] was 3.67% (inactive).

Consider `CCOC(=O)[C@H](CCc1ccccc1)N[C@@H](C)C(=O)N1C(=O)N(C)C[C@H]1C(=O)O`, for which the Potency result in test [1], in test [2], in test [3] and in test [5] was “inactive” in each case. Moreover, the activity (max response) in test [4] was 5.98% (inactive).

With `CN(C)CCC(c1ccccc1)c1ccccn1` (stereo not given), the Potency result in test [1], in test [2], in test [3] and in test [5] was “inactive” in each case. Also, in test [4], the activity (max response) is 13.1% (inactive).

For the molecule `Cc1cc2c(cc1CC(=O)c1sccc1S(=O)(=O)Nc1onc(C)c1Cl)OCO2`, the Potency entry in test [1], in test [2], in test [3] and in test [5] was “inactive” each time. Further, the activity (max response) in test [4] was 2.25% (inactive) and -17.1% (inactive).

Consider `CC(=O)c1ccc(S(=O)(=O)NC(=O)NC2CCCCC2)cc1`, for which the Potency entry in test [1], in test [2], in test [3] and in test [5] was “inactive” in each case. Also, the activity (max response) in test [4] was 9.54% (inactive).

As to `NC(=Nc1ccccc1)Nc1ccccc1`, the Potency entry in test [1] and in test [5] was “inactive” each time. The Potency in test [2] was 38.6 µM (active) and inactive; in test [3], 34.4 µM (active). Further, the activity (max response) in test [4] is -1.07% (inactive).
